9 molecules from PubChem BioAssay (Tox21) can be followed below.

SMILES strings stand for the structures. Values without a mark were called inactive. Results filed as inconclusive are left out. Activity calls are given as the source filed them. Unless noted, the call rests on the fitted dose curve; in most records, active means well fitted curve in the direction sought with a large enough effect in the repeat runs; inconclusive means weak or mixed curves; inactive means no such curve, though single readings can be large; an effect the other way counts as inactive or inconclusive.

Test [1] in a line: qHTS assay to identify small molecule antagonists of the estrogen related receptor (ERR) signaling pathway from Tox21 library - cell viability counter screen (AID 1224834). Further: nearly all actives have a fitted effect of over 30% in size. A digest of the protocol: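 ERR reporter cells were plated 6 h before compound addition, then exposed to test compounds in DMSO for 17.5 h at 37 C. Viability was read as CellTiter-Fluor fluorescence after a 30-minute incubation at 37 C.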
(In qHTS, concentration-response curves come from the screen itself.)

Test [2] has as its target Luciferin 4-monooxygenase (Photinus pyralis) (UniProt P08659). Briefly: qHTS assay to identify small molecule inhibitors of firefly luciferase (AID 1224835). Further: nearly all actives have a fitted effect of over 25% in size. Further: potency means the concentration at half of the fitted maximal effect. On activity change, negative = inhibition: series mostly up to about 120 µM. The method in brief: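 Quantitative HTS format; KM concentrations of both substrates. Purified P. pyralis FLuc activity quantified from luminescence images.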
Test [3] in a line: qHTS assay to identify small molecule agonists of the constitutive androstane receptor (CAR) signaling pathway - cell viability counter screen (AID 1224836). Further: series mostly up to about 92 µM; nearly all actives have a fitted effect of over 45% in size. A digest of the protocol: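 Counter screen multiplexed with the CAR reporter readout: HepG2 cells co-transfected with hCAR and the CYP2B6-2.2kb construct receive a 15-concentration compound series and 0.75 uM PK11195 (final), then CellTiter-Fluor fluorescence is read after 23 h.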

A short description of test [4]: qHTS assay to identify small molecule antagonists of the constitutive androstane receptor (CAR) signaling pathway - cell viability counter screen (AID 1224837). Further: series mostly up to about 92 µM; nearly all actives have a fitted effect of over 45% in size. A digest of the protocol:
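HepG2 cells stably expressing hCAR and a CYP2B6-2.2kb reporter were plated and pre-incubated 4 hr at 37 C/5% CO2, then given compounds at 15 concentrations plus 50 nM CITCO (final). After 23 hr, viability was read by CellTiter-Fluor fluorescence.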

A short description of test [5]: qHTS assay to identify small molecule antagonists of the estrogen related receptor signaling pathway with the pleiotropic PPARgamma coactivator (PGC) from Tox21 10K library - cell viability counter screen (AID 1224840; active means well fitted cell-killing curve with a large enough effect in the repeat runs, not every such curve was filed as active; further: nearly all actives have a fitted effect of over 40% in size). A digest of the protocol:
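PGC/ERR cells were seeded at 2,000 cells/well and left 6 hours at 37 C/5% CO2 before pin-tool addition of compounds in DMSO. After 17.5 hours at 37 C, CellTiter-Fluor was added and fluorescence read 30 minutes later.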

The nature of test [6]: qHTS assay to identify small molecule antagonists of the estrogen related receptor signaling pathway with the pleiotropic PPARgamma coactivator (PGC) from Tox21 10K library (AID 1224841; call rule not given here; further: series mostly up to about 92 µM; actives are mostly falling curves and most rising ones were filed inactive; nearly all actives have a fitted effect of over 50% in size). The method in brief: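 PGC/ERR reporter cells were seeded at 2,000 cells/well and held 6 hours at 37 C/5% CO2 before pin-tool addition of compounds in DMSO. After 18 hours at 37 C, One-Glo was added and luminescence read after 30 minutes at room temperature.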

Test [7] is described as follows: qHTS assay to identify small molecule agonists of the estrogen related receptor signaling pathway with the pleiotropic PPARgamma coactivator (PGC) from Tox21 10K library (AID 1224842). Further: nearly all actives have a fitted effect of over 15% in size. The method in brief:
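PGC/ERR reporter cells (NTP line) were seeded 2,000 per well, rested 6 h at 37 C/5% CO2, then pin-dosed with compounds in DMSO for 18 h at 37 C; luciferase read by One-Glo luminescence after 30 min at room temperature.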

The target in test [8] is Thyrotropin receptor (Homo sapiens) (UniProt P16473). Nature of the test: qHTS assay to identify small molecule agonists of the thyroid stimulating hormone receptor (TSHR) signaling pathway (AID 1224843; calls by dose curve; further: nearly all actives have a fitted effect of over 45% in size). The method in brief: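 TSHR-expressing HEK293 cells (800 per well) were exposed to compounds for 30 min at room temperature. cAMP was then detected by HTRF competition with cAMP-d2 and anti-cAMP cryptate, read after 1 h at room temperature. Fifteen concentrations, triplicate.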
Chain of Thyrotropin receptor (Homo sapiens) (P16473 whole entry, looked up): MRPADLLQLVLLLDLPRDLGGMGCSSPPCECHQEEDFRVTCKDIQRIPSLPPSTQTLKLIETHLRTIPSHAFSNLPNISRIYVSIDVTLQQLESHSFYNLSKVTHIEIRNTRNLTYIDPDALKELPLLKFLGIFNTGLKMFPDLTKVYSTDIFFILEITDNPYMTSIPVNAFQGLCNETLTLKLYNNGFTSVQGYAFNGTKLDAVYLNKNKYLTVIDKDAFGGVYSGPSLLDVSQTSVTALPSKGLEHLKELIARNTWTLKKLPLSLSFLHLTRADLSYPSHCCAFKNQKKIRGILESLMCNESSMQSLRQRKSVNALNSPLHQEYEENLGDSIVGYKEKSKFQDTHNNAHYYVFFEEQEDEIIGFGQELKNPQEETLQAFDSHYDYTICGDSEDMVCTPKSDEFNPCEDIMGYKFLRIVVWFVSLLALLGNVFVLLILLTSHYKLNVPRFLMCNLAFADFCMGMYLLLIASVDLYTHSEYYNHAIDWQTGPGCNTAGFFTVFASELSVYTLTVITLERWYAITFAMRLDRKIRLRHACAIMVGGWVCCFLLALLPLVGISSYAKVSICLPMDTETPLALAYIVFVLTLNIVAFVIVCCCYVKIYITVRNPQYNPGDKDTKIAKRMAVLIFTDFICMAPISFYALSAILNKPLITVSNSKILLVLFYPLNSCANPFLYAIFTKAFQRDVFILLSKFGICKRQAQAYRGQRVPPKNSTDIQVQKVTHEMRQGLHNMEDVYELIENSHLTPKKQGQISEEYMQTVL

Test [9] is described as follows: qHTS assay to identify small molecule agonists of the hypoxia (HIF-1) signaling pathway - cell viability counter screen (AID 1224844; calls by dose curve; further: nearly all actives have a fitted effect of over 50% in size). The method in brief:
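HRE-bla ME-180 cells in medium with 0.5% dialyzed FBS were preincubated 5 hrs at 37C, exposed to compounds for 17 hrs, then viability was read as CellTiter-Glo luminescence after 30 min at room temperature, in the reporter wells.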

Test [10] can be described thus: qHTS assay to identify small molecule agonists of H2AX (AID 1224845; active means well fitted activation curve with a large enough effect in the signal ratio in the repeat runs, not every such curve was filed as active; the % refers to the signal ratio). The method in brief:
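Wild-type CHO-K1 cells plated overnight, then exposed 3 hr at 37C to compounds at 15 concentrations (0.76% DMSO). Lysed, then HTRF anti-pH2AX(S139)-cryptate/anti-H2AX-d2 detection after 24 hr at room temperature; emissions 665 and 620 nm.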

A short description of test [11]: qHTS assay to identify small molecule agonists of the hypoxia (HIF-1) signaling pathway (AID 1224846; active means well fitted activation curve with a large enough effect in the signal ratio in the repeat runs, not every such curve was filed as active; the % refers to the signal ratio). A digest of the protocol:
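HRE-bla ME-180 cells (beta-lactamase reporter under hypoxia response element) were plated at 2,000 cells/well in medium with 0.5% dialyzed FBS, rested 5 hrs, then given compounds in DMSO for 17 hrs at 37C, 5% CO2. Reporter induction was read with CCF4-AM FRET substrate.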

Test [12] can be described thus: qHTS assay to identify small molecule agonists of H2AX - cell viability counter screen (AID 1224847; calls by dose curve; further: top concentration of the series differs between compounds; nearly all actives have a fitted effect of over 30% in size). A digest of the protocol: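 We seed wild-type CHO-K1 cells overnight, treat them for 3 hr at 37C with compounds in 15-concentration series, and quantify remaining viability by CellTiter-Glo luminescence.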
Test [13] can be described thus: qHTS assay to identify small molecule antagonists of the estrogen related receptor (ERR) signaling pathway from Tox21 library (AID 1224848). Further: nearly all actives have a fitted effect of over 50% in size. The method in brief:
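Cells: ERR line, 2,000/well; 6 h preincubation 37 C/5% CO2. Cpd in DMSO via pin tool; 18 h, 37 C. ONE-Glo, 30 min RT, luminescence.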

A short description of test [14]: qHTS assay to identify small molecule agonists of the estrogen related receptor (ERR) signaling pathway from Tox21 library (AID 1224849; calls by dose curve; further: nearly all actives have a fitted effect of over 15% in size). A digest of the protocol: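 ERR reporter cell line (NTP) seeded, rested 6 h at 37 C/5% CO2, then pinned with Tox21 compounds in DMSO. After 18 h at 37 C, ONE-Glo luciferase luminescence was read following 30 min at room temperature.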

Test [15] in a line: qHTS RealTime-Glo MT Cell Viability Assay in HepG2 cells - 24 hour (AID 1224867). Further: nearly all actives have a fitted effect of over 50% in size. A digest of the protocol: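 Real-time, nonlytic viability: 600 HepG2 cells/well mixed with NanoLuc enzyme plus prosubstrate; 5 h settle, compound (DMSO) added by pintool; luminescence monitored over 40 h at 37 C.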
Test [16] in a line: qHTS RealTime-Glo MT Cell Viability Assay in HEK293 cells - 32 hour (AID 1224868). The method in brief:
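Cells + reagent dispensed (600 cells/well, HEK293) → 5 h at 37 C/5% CO2 → 23 nL compound in DMSO pinned → 40 h at 37 C → luminescence read at 0, 8, 16, 24, 32, 40 h.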

Test [17] can be described thus: A CellTox Green Cytotoxicity Assay to monitor cytotoxicity in HEK293 cells - 0 hour (AID 1224869). Further: nearly all actives have a fitted effect of over 50% in size. The method in brief: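 HEK293 cells premixed with CellTox Green dye were seeded at 600 cells/well and left 5 h at 37 C/5% CO2 before pin transfer of 23 nL compound in DMSO. Fluorescence from dye bound to dead-cell DNA was read during 40 h treatment.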
Test [18] can be described thus: qHTS RealTime-Glo MT Cell Viability Assay in HepG2 cells - 40 hour (AID 1224870). Further: nearly all actives have a fitted effect of over 50% in size. A digest of the protocol:
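HepG2 cells mixed with RealTime-Glo MT reagents (NanoLuc plus cell-permeant prosubstrate) were seeded at 600 cells/well, incubated 5 h at 37 C/5% CO2, then pinned with compounds in DMSO; nonlytic luminescence tracked viability during 40 h treatment.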

Test [19] addresses Nuclear receptor subfamily 1 group I member 3 (Homo sapiens) (UniProt Q14994). Nature of the test: qHTS assay to identify small molecule antagonists of the constitutive androstane receptor (CAR) signaling pathway (AID 1224838). Further: nearly all actives have a fitted effect of over 40% in size. A digest of the protocol:
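HepG2 cells stably co-transfected with hCAR and a CYP2B6-2.2kb luciferase reporter were seeded 4 h before compound addition at 15 concentrations. Cells were stimulated with 50 nM CITCO (final) for 24 h at 37 C; luciferase luminescence was then read.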

For test [20] the target is unchanged. Briefly: qHTS assay to identify small molecule agonists of the constitutive androstane receptor (CAR) signaling pathway (AID 1224839). Further: series mostly up to about 92 µM; nearly all actives have a fitted effect of over 15% in size. A digest of the protocol: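 A 15-concentration quantitative screen uses HepG2 cells co-transfected stably with human CAR and CYP2B6-2.2kb reporter. Treatment lasts 24 h with 0.75 uM PK11195 final present; ONE-Glo luminescence is the signal.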
On the % scale 0 is the no-effect control and ±100 the full control effect.

Chain of Luciferin 4-monooxygenase (Photinus pyralis) (P08659 whole entry, looked up): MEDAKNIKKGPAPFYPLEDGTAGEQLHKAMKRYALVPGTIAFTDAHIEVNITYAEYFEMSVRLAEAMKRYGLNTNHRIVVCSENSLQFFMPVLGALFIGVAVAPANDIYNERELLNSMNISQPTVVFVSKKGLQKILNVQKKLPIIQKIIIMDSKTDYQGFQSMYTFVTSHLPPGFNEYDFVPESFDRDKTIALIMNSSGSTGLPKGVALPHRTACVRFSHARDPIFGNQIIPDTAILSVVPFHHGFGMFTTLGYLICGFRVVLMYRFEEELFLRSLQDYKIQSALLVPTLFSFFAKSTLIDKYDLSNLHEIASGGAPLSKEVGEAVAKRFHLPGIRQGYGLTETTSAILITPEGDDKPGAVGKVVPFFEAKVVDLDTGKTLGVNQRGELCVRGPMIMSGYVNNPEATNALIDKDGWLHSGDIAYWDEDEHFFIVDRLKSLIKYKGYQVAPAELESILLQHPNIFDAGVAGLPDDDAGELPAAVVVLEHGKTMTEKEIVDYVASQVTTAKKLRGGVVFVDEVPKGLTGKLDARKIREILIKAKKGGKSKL
Chain of Nuclear receptor subfamily 1 group I member 3 (Homo sapiens) (Q14994 whole entry, looked up): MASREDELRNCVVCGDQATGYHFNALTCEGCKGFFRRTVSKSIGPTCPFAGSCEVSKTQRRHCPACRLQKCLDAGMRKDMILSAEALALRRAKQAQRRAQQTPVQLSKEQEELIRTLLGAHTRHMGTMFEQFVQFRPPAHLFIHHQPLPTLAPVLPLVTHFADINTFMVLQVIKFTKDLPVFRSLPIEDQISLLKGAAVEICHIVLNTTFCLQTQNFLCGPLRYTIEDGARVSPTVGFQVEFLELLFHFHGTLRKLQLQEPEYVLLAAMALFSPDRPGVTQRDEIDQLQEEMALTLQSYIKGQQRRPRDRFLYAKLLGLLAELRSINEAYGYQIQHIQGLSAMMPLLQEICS

Regarding `CO[C@@]1(NC(=O)CSC[C@@H](N)C(=O)O)C(=O)N2C(C(=O)O)=C(CSc3nnnn3C)CS[C@@H]21`, the Potency entry in test [1], in [2], in [6], in [7], in test [8] and in test [9] was “inactive” throughout. Besides, the Potency result in test [10], in test [13], in test [16] and in test [18] was “inactive” throughout. Further, the result in [3], in test [4], in test [5], in test [11], in test [12] and in test [14] was inactive. The call in test [15] and in test [17] was inactive.

Turning to `Cc1ccc(C(=O)c2ccccc2)cc1`, the Potency result in [1], in [19], in [10], in test [16] and in [18] was “inactive” throughout. In addition, the Potency in [2] was 31.7 µM (active). Moreover, the molecule was classed as inactive in test [3], in test [4], in test [5], in test [11], in [15] and in [17].

Consider `CCN1C=CN(C)C1C` (centres undefined), for which the Potency result in test [1], in test [2], in test [7], in test [9], in [10] and in test [13] was “inactive” each time. Moreover, the Potency entry in [16] and in test [18] was “inactive” each time. The outcome in [3], in [4], in test [5], in test [11], in [12] and in test [14] was inactive. Also, the outcome in test [15] and in [17] was inactive.

As to `O=[N+]([O-])c1cncn1CCN1CCOCC1`, the Potency result in test [1], in test [2], in [20], in test [8], in test [9] and in test [10] was “inactive” throughout. The Potency result in test [16] and in [18] was “inactive” throughout. For the same molecule, the molecule was classed as inactive in test [3], in test [4], in [5], in test [11], in [12] and in test [15]. Further, the call in [17] was inactive.

With `CCO[Si](OCC)(OCC)c1ccccc1`, the Potency entry in test [1], in test [2], in test [6], in test [7], in test [10] and in [13] was “inactive” throughout. Also, the Potency entry in test [16] and in test [18] was “inactive” in each case. Further, the molecule was classed as inactive in test [3], in test [4], in test [5], in test [11], in [14] and in test [15]. Further, the call in test [17] was inactive.

Consider `CC(C)C[C@@H](N)C(=O)O`, for which the results for the viability change, negative = cytotoxic in test [1], in test [3] and in [5] were 1.15% [at 19 µM], 3.64% [at 19 µM] and -8.03% [at 19 µM], respectively. For the same molecule, the activity change, negative = inhibition in test [2] was -3.09% [at 23.6 µM]. Also, the activity change, negative = cytotoxicity in [4] was 0.137% [at 19 µM]; in test [12], -4.41% [at 31.6 µM]; in [15], 3.14% [at 15.8 µM]. In addition, the activity, negative = inhibition in [19] is 4.78% [at 19 µM]; in [6], 0.755% [at 19 µM]; in test [13] it was 12.8% [at 19 µM]. The activation is -0.0839% [at 19 µM] in [7] and -1.78% [at 19 µM] in test [8]. Further, the activation (H2AX phosphorylation) in [10] was -1.49% [at 31.6 µM]. The activity change, positive = activation in test [14] was 7.21% [at 19 µM]. Also, the values for the activity change, negative = cytotoxic in [16] and in test [18] were 5.13% [at 15.8 µM] and 2.01% [at 15.8 µM], respectively. For the same molecule, the cytotoxicity in test [17] was -0.288% [at 15.8 µM].

On to `CC(C)[C@H]1CC[C@@H](C)CC1=O`, for which the Potency result in [1], in test [2], in [8], in test [9], in test [10] and in [16] was “inactive” throughout. In addition, the Potency entry in [18] was “inactive”. Further, the result in test [3], in test [4], in [5], in test [11], in test [12] and in test [15] was inactive. In addition, in test [17], the result was inactive.

As to `CCC(=O)OCc1ccccc1`, the Potency entry in test [1], in test [2], in test [8], in test [9], in test [10] and in test [16] was “inactive” in each case. In addition, the Potency result in test [18] was “inactive”. Moreover, the molecule was classed as inactive in test [3], in test [4], in test [5], in [11], in test [15] and in [17].

Take `C[C@@H]1C[C@H]2[C@@H]3C[C@H](F)C4=CC(=O)C(Cl)=C[C@]4(C)[C@@]3(F)[C@@H](O)C[C@]2(C)[C@@]1(O)C(=O)CO`: the Potency entry in test [1], in test [2], in test [19], in [20], in test [10] and in test [16] was “inactive” throughout. Further, the Potency entry in test [18] is “inactive”. Also, the result in test [3], in test [4], in [5], in test [11], in [12] and in [15] was inactive. The call in [17] was inactive.
